The results in this text go back to PubChem BioAssay.

Each structure is given as a SMILES string.

In the assay the target is Concanavalin-A (Canavalia ensiformis) (UniProt P02866). As to the kind of experiment: compounds binding concanavalin A lectin – biochemical, small-molecule microarray, Alexa647 label, 635 nm, artefact control for SMM control protein annotation, primary screen (AID 1127).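 Note: z combines 667 nm emission intensity with signal-to-noise across three replicate slides.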 The note with it: ConA-A647 binding fluorescence, higher = more signal.
Chain of Concanavalin-A (Canavalia ensiformis) (P02866 whole entry, looked up): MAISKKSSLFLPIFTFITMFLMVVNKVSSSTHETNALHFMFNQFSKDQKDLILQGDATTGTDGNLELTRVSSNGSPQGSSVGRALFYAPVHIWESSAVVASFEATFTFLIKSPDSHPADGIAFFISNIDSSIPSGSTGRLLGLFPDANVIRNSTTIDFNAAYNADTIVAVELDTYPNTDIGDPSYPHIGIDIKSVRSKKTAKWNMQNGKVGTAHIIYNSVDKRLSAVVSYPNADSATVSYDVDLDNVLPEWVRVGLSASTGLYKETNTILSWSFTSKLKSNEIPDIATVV
Molecule `COC(=O)c1c2oc(c1C(=O)OC)C(=O)N(Cc1ccccc1)Cc1cn(nn1)C[C@H](Cc1ccccc1)NC(=O)N[C@H](CO)CC2` yielded a composite z-score of 0.861.
Molecule `O=C1O[C@H](c2ccccc2)[C@H](c2ccccc2)N2[C@H]1[C@@H](C(=O)Nc1nc3ccccc3s1)[C@]1(C(=O)Nc3ccc(C#CC4(O)CCCCCC4)cc31)[C@H]2c1ccccc1OCCO` had a composite z-score of 1.07.
For the molecule `O=C1O[C@@H](c2ccccc2)[C@@H](c2ccccc2)N2[C@@H](c3ccccc3OCCO)[C@]3(C(=O)Nc4ccc(C#CCCO)cc43)[C@@H](C(=O)N3CCCCCCC3)[C@H]12`, the composite z-score came out at 1.2.
Molecule `CC(C)N1CC=CC23O[C@@H]4C=CCOC(=O)[C@@H]4[C@H]2C(=O)N(CCCO)[C@@H]3C1=O` (some centres not stated) gave a composite z-score of 0.234.
With `COc1ccc([Si](C)(C)[C@@H]2[C@@H](CC(=O)N(CCO)Cc3ccccc3)O[C@]3(C(=O)N(Cc4cccc(N5CCOC5=O)c4)c4ccccc43)[C@H]2C)cc1` the figure was 1.08; with `COC(=O)[C@@]1(Cc2ccc(F)cc2)[C@H]2c3cc(C(=O)N4CCCC4)n(CCN4CNCC4=O)c3C[C@H]2CN1C(=O)c1ccccc1`, 0.63.
Consider `C=C[C@@H](COC(C)=O)N(C(=O)OC(C)(C)C)S(=O)(=O)c1ccc(Br)cc1`, for which the composite z-score is 1.12.
On to `CN(C)C(=O)[C@]1(CCS(=O)(=O)c2ccccc2)N=C(c2ccc(OCCCO)cc2)O[C@@H]1c1ccccc1N=[N+]=[N-]`, for which the composite z-score was 1.16.
In turn, `O=C1NC(=O)C2C1C=CC(C(O)c1ccco1)N2Nc1ccccn1` (configuration not stated) registered a composite z-score of -0.0501.
`C=CC[C@]1(C(=O)NCCN2CCOCC2)N=C(c2ccc(OCCCO)cc2)O[C@H]1c1ccccc1CN=[N+]=[N-]`: the composite z-score is -0.438.
`CCOC(=O)C[C@H]1[C@H](OC(=O)c2ccccc2-c2ccccc2)[C@@H](NC(=O)c2ccc(-c3ccccc3)cc2)c2cc(OCCCO)ccc2N1C(=O)c1ccc2ccccc2n1` displayed a composite z-score of 0.513.
With `CCCC[C@@H](O)C1=C(COc2ccccc2)C[C@H]2C(=O)N(C)C(=O)[C@H]2[C@H]1CO`, the composite z-score was -0.425.
In turn, `COCCOC(=O)N1C(=O)[C@@]2(c3cc(C#Cc4ccc(OC)cc4)ccc31)[C@H](C(=O)Nc1nc3ccccc3s1)[C@H]1C(=O)O[C@H](c3ccccc3)[C@H](c3ccccc3)N1[C@@H]2c1ccc(O)cc1` returned a composite z-score of 1.16.
As for `COC1OC[C@]2(C)[C@H]3C4=C(CN2C(=O)OC(C)(C)C)[C@H](C)C(CO)C(CO)C4CC[C@@H]13` (some centres not stated), the composite z-score turned out to be 1.17.
As to `COCCCNC(=O)[C@]1(CCS(=O)(=O)c2ccccc2)N=C(c2ccc(OCCCO)cc2)O[C@@H]1c1ccccc1N=[N+]=[N-]`, the composite z-score came to 1.18.
As for `CCCNC(=O)[C@@]1(c2ccc([N+](=O)[O-])cc2)CC(=O)N(C2CCCCC2)[C@@H]1c1ccc(CO)cc1`, the composite z-score is 0.95.
Consider `[N-]=[N+]=NCc1ccccc1C[C@@]1(C(=O)N2CCOCC2)N=C(c2ccc(OCCCO)cc2)O[C@@H]1c1ccccc1`, for which the composite z-score stood at 1.08.
The molecule `NC(N)=NCCCn1cc(CNC(=O)[C@@H](N)Cc2ccccc2)nn1` registered a composite z-score of -0.739.
Take `COC(=O)[C@@]1(Cc2ccc(OC)cc2)[C@H]2c3cc(C(=O)N(C)C)n(CCO)c3C[C@H]2CN1C(=O)c1ccccc1`: the composite z-score amounted to 0.001.
Regarding `COCCCNC(=O)[C@@]1(Cc2ccccc2CN=[N+]=[N-])N=C(c2ccc(OCCCO)cc2)O[C@H]1c1ccccc1`, the composite z-score turned out to be 1.03.
Regarding `C=C[C@@H](OC)[C@H](OC(=O)Nc1ccc(SC)cc1)c1ccc(O)c(F)c1`, the composite z-score came to 0.0462.
With `CCCCCCCCCCC(O)C1C=CC2C(=O)N(C)C(=O)C2N1Nc1ccc([N+](=O)[O-])cc1[N+](=O)[O-]` (configuration not stated) the figure was 1.14.
On to `O=C(NCc1ccccc1)[C@@H]1c2ccccc2C(=O)N(Cc2ccccc2C(F)(F)F)[C@H]1c1ccc(CO)cc1`, for which the composite z-score stood at 0.612.
As for `COCCOC(=O)N1C(=O)[C@@]2(c3cc(C#CCCO)ccc31)[C@H](C(=O)Nc1nc3ccccc3s1)[C@H]1C(=O)O[C@H](c3ccccc3)[C@H](c3ccccc3)N1[C@@H]2c1ccccc1OCCO`, the figure is 1.14; as for `COCCOC(=O)N1C(=O)[C@@]2(c3cc(C#CCC(C(=O)OC)C(=O)OC)ccc31)[C@H](C(=O)N1CCc3cc(OC)c(OC)cc3C1)[C@H]1C(=O)O[C@H](c3ccccc3)[C@H](c3ccccc3)N1[C@@H]2c1ccc(OCCO)cc1`, 1.11; as for `COc1ccc(CCNC(=O)[C@@]2(Sc3ccc(C)cc3)CC(=O)N(C3Cc4ccccc4C3)[C@@H]2c2ccc(CO)cc2)cc1`, 1.14.
Regarding `CC1=C([C@H](O)CCc2ccccc2)[C@H](CO)[C@@H]2C(=O)N(C)C(=O)[C@@H]2C1`, the composite z-score was 0.476.
